# Source: PMC11062922 (Nature Chemical Biology, 2023)
# Like-named read-outs stand apart in the source and are kept apart here.
# Legend:
# Design in all cases: species or system human, MV4-11 + K-562 + COLO205 + SK-N-BE2 + OVCAR-8
# CSNK1D = settings: read-out: apparent Kd, compound concentrations: 100 nM and 1000 nM (sheet 'Samples'), n = 1
# GAK = settings: read-out: apparent Kd; compound concentrations: 100 nM and 1000 nM (sheet 'Samples'), CATDS: 0.103213597019934; n = 1
# GSK3B = settings: read-out: apparent Kd; compound concentrations: 100 nM and 1000 nM (sheet 'Samples'), CATDS: 7.0776673864894807E-2; n = 1
# MAPK10 = settings: read-out: apparent Kd; compound concentrations: 100 nM and 1000 nM (sheet 'Samples'), CATDS: 9.6929032938047402E-2; n = 1
# MAPK14 = settings: read-out: apparent Kd, compound concentrations: 100 nM and 1000 nM (sheet 'Samples'), n = 1
# MAPK9 = settings: read-out: apparent Kd; compound concentrations: 100 nM and 1000 nM (sheet 'Samples'), CATDS: 0.22651523139433999; n = 1
# MAPKAPK2 = settings: read-out: apparent Kd, compound concentrations: 100 nM and 1000 nM (sheet 'Samples'), n = 1
# NLK = settings: read-out: apparent Kd, n = 1
# PIK3CA = settings: read-out: apparent Kd, n = 1
# PRKD2 = settings: read-out: apparent Kd; compound concentrations: 100 nM and 1000 nM (sheet 'Samples'), CATDS: 7.4575323464079593E-2; n = 1
# PRKD3 = settings: read-out: apparent Kd; compound concentrations: 100 nM and 1000 nM (sheet 'Samples'), CATDS: 5.9438089075158997E-2; n = 1
# RET = settings: read-out: apparent Kd, n = 1
# RPS6KA1 = settings: read-out: apparent Kd; compound concentrations: 100 nM and 1000 nM (sheet 'Samples'), CATDS: 0.20748336668369699; n = 1
# CSNK1E = settings: read-out: apparent Kd; compound concentrations: 100 nM and 1000 nM (sheet 'Samples'), CATDS: 7.2450949047452695E-2; n = 1
# PKN3 = settings: read-out: apparent Kd; compound concentrations: 100 nM and 1000 nM (sheet 'Samples'), CATDS: 0.57773444025704901; n = 1
# RIPK2 = settings: read-out: apparent Kd; compound concentrations: 100 nM and 1000 nM (sheet 'Samples'), CATDS: 0.16475470795078001; n = 1
# SPR = settings: read-out: apparent Kd; compound concentrations: 100 nM and 1000 nM (sheet 'Samples'), CATDS: 9.9495378731818698E-2; n = 1
# TESK2 = settings: read-out: apparent Kd; compound concentrations: 100 nM and 1000 nM (sheet 'Samples'), CATDS: 7.5715174552883194E-2; n = 1
# TGFBR2 = settings: read-out: apparent Kd; compound concentrations: 100 nM and 1000 nM (sheet 'Samples'), CATDS: 8.5739105668182394E-2; n = 1
# TP53RK = settings: read-out: apparent Kd; compound concentrations: 100 nM and 1000 nM (sheet 'Samples'), CATDS: 9.9453344807386698E-2; n = 1
# DCTPP1 = settings: read-out: apparent Kd; compound concentrations:100 nM and 1000 nM (sheet 'Samples'); n = 1
# PDXK = settings: read-out: apparent Kd; compound concentrations:100 nM and 1000 nM (sheet 'Samples'); n = 1
# PIK3C3 = settings: read-out: apparent Kd; compound concentrations:100 nM and 1000 nM (sheet 'Samples'); n = 1
# PIK3CB = settings: read-out: apparent Kd; compound concentrations:100 nM and 1000 nM (sheet 'Samples'); n = 1
# PIK3CD = settings: read-out: apparent Kd; compound concentrations:100 nM and 1000 nM (sheet 'Samples'); n = 1
# DDR1 = settings: read-out: apparent Kd; compound concentrations:100 nM and 1000 nM (sheet 'Samples'); n = 1
# DDR2 = settings: read-out: apparent Kd; compound concentrations:100 nM and 1000 nM (sheet 'Samples'); n = 1
# FLT3 = settings: read-out: apparent Kd; compound concentrations:100 nM and 1000 nM (sheet 'Samples'); n = 1
# MAP2K1 = settings: read-out: apparent Kd; compound concentrations:100 nM and 1000 nM (sheet 'Samples'); n = 1
# NQO1 = settings: read-out: apparent Kd; compound concentrations:100 nM and 1000 nM (sheet 'Samples'); n = 1
# RIOK2 = settings: read-out: apparent Kd; compound concentrations:100 nM and 1000 nM (sheet 'Samples'); n = 1
# SMC4 = settings: read-out: apparent Kd; compound concentrations:100 nM and 1000 nM (sheet 'Samples'); n = 1
# CSNK2A1;CSNK2A3 = settings: read-out: apparent Kd; compound concentrations: 100 nM and 1000 nM (sheet 'Samples'), CATDS: 0.33639720251881999; n = 1
# CSNK2A2 = settings: read-out: apparent Kd; compound concentrations: 100 nM and 1000 nM (sheet 'Samples'), CATDS: 0.39667360391151801; n = 1
# PRKAA2 = settings: read-out: apparent Kd; compound concentrations: 100 nM and 1000 nM (sheet 'Samples'), CATDS: 0.28519609584928202; n = 1
# JAK2 = settings: read-out: apparent Kd; compound concentrations:100 nM and 1000 nM (sheet 'Samples'); n = 1
# [1] = compound concentrations:100 nM and 1000 nM (sheet 'Samples')
smiles,measurement,setting,value
Cc1ccc2c(-c3ccnc(Nc4cccc(C(F)(F)F)c4)n3)c(-c3ccccc3)nn2n1 [GW829906X],potency estimated from few doses,CSNK1D; CATDS: 6.2224670805274301E-2,2130 nM
same,potency estimated from few doses,GAK,606 nM
same,potency estimated from few doses,GSK3B,1440 nM
same,potency estimated from few doses,MAPK10,688 nM
same,potency estimated from few doses,MAPK14; CATDS: 8.8284377097412201E-2,839 nM
same,potency estimated from few doses,MAPK9,165 nM
same,potency estimated from few doses,MAPKAPK2; CATDS: 6.8776353647753294E-2,1560 nM
same,potency estimated from few doses,"NLK; compound concentrations: 100 nM and 1000 nM (sheet 'Samples'), CATDS: 6.7080565702130196E-2",1680 nM
same,potency estimated from few doses,"PIK3CA; compound concentrations: 100 nM and 1000 nM (sheet 'Samples'), CATDS: 0.21860301841360499",174 nM
same,potency estimated from few doses,PRKD2,1250 nM
same,potency estimated from few doses,PRKD3,2500 nM
same,potency estimated from few doses,"RET; compound concentrations: 100 nM and 1000 nM (sheet 'Samples'), CATDS: 7.2475765263367006E-2",1350 nM
Nc1nc(-c2ccccc2F)c(-c2ccnc3ccccc23)s1 [GW560459X],potency estimated from few doses,CSNK1D; CATDS: 0.216607074037657,1180 nM
same,potency estimated from few doses,MAPK14; CATDS: 0.25122803409734401,843 nM
same,potency estimated from few doses,MAPKAPK2; CATDS: 0.38711156152007697,389 nM
same,potency estimated from few doses,RPS6KA1,1320 nM
CN(C)CCN(C)C(=O)c1cc(-c2ccncc2)c(-c2ccc(Cl)c(O)c2)o1 [SB-710397_KCGS],potency estimated from few doses,CSNK1D; CATDS: 7.6983160773696893E-2,1400 nM
same,potency estimated from few doses,CSNK1E,1720 nM
same,potency estimated from few doses,MAPK14; CATDS: 9.6688337398944404E-2,748 nM
same,potency estimated from few doses,"NLK; compound concentrations: 100 nM and 1000 nM (sheet 'Samples'), CATDS: 9.9124712412078902E-2",705 nM
same,potency estimated from few doses,PKN3,30.8 nM
same,potency estimated from few doses,RIPK2,247 nM
same,potency estimated from few doses,SPR,698 nM
same,potency estimated from few doses,TESK2,1480 nM
same,potency estimated from few doses,TGFBR2,1020 nM
same,potency estimated from few doses,TP53RK,699 nM
O=c1cc(N2CCOCC2)nc2n(Cc3cccc(Cl)c3Cl)c(C3CC3)nn12 [GSK2358994A],potency estimated from few doses,DCTPP1,1200 nM
same,potency estimated from few doses,NLK; [1],2260 nM
same,potency estimated from few doses,PDXK,1950 nM
same,potency estimated from few doses,PIK3C3,9.02 nM
same,potency estimated from few doses,PIK3CB,3.64 nM
same,potency estimated from few doses,PIK3CD,14.2 nM
COC(=O)Nc1nc2ccc(Oc3ccc(CC(=O)Nc4cc(C(F)(F)F)ccc4F)cc3)cc2[nH]1 [GW680903X],potency estimated from few doses,DDR1,257 nM
same,potency estimated from few doses,DDR2,404 nM
same,potency estimated from few doses,FLT3,713 nM
same,potency estimated from few doses,MAP2K1,2320 nM
same,potency estimated from few doses,NQO1,2020 nM
same,potency estimated from few doses,PIK3C3,1510 nM
same,potency estimated from few doses,PIK3CD,104 nM
same,potency estimated from few doses,RIOK2,1760 nM
same,potency estimated from few doses,SMC4,1910 nM
CC1=C(C(=O)Nc2ccc3[nH]ncc3c2)C(c2ccc(F)cc2)NC(=O)N1 (stereo not shown) [GSK180736A],potency estimated from few doses,CSNK2A1;CSNK2A3,978 nM
same,potency estimated from few doses,CSNK2A2,718 nM
same,potency estimated from few doses,PRKAA2,1410 nM
CN1CCN(CCNc2nc3cc(Oc4ccc(NC(=O)Nc5cc(C(F)(F)F)ccc5F)cc4)ccc3[nH]2)CC1.CN1CCN(CCNc2nc3cc(Oc4ccc(NC(=O)Nc5cc(C(F)(F)F)ccc5F)cc4)ccc3[nH]2)CC1.Cl.Cl [GW768504A],potency estimated from few doses,DDR1,584 nM
same,potency estimated from few doses,JAK2,634 nM
same,potency estimated from few doses,PIK3CA; [1],230 nM
same,potency estimated from few doses,PIK3CD,97.4 nM
same,potency estimated from few doses,RET; [1],1080 nM
